According to PubChem BioAssay AID1159580 (chemical genetic matrix, 2015):
Among all 5,500 compounds or so, about 2,000 (36%) were called active. Not shown: some 18% with an inconclusive outcome. Rule as the data show it: active = normalized growth mostly below about 0.91 (no sharp cut-off); inconclusive = no clear call, values can overlap the other calls; inactive = mostly above about 0.92. The list shows a part of the results.

Test: chemical genetic growth profiling, strain panel (AID 1159580);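 also: tested at 20 µM; growth read once vehicle control cultures reached saturation at 30 °C; 1 = growth at the plate median or of vehicle wells; lower values mean less growth of the strain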
Conditions: growth OD

Measured: normalized growth

COc1cc2c(cc1OC)C1Cc3ccc(OC)c(OC)c3CN1CC2 (configuration not stated)
inactive: S. cerevisiae deletion strains, locus YJR066W, strain TOR1, hits give low values 0.912 | S. cerevisiae deletion strains, locus YKL009W, strain mrt4, hits give low values 0.988 | S. cerevisiae deletion strains, locus YKL068W, hits give low values 0.999 | S. cerevisiae deletion strains, locus YKL085W, strain MDH1 (second series), hits give low values 0.988 | S. cerevisiae deletion strains, locus YKL085W, strain MDH1, hits give low values 0.988 | S. cerevisiae deletion strains, locus YKL160W, strain elf1, hits give low values 1.01 | S. cerevisiae deletion strains, locus YKR001C, strain vps1, hits give low values 1.01 | S. cerevisiae deletion strains, locus YKR026C, strain gcn3, hits give low values 0.979 | S. cerevisiae deletion strains, locus YKR091W, strain srl3, hits give low values 0.98 | S. cerevisiae deletion strains, locus YLL001W, strain dnm1, hits give low values 0.99 | S. cerevisiae deletion strains, locus YLL026W, hits give low values 0.989 | S. cerevisiae deletion strains, locus YLL041C, strain sdh2, hits give low values 0.975 | S. cerevisiae deletion strains, locus YLR027C, strain aat2, hits give low values 0.969 | S. cerevisiae deletion strains, locus YLR039C, strain RIC1, hits give low values 0.979 | S. cerevisiae deletion strains, locus YLR058C, strain SHM2, hits give low values 1.01 | S. cerevisiae deletion strains, locus YLR102C, strain apc9, hits give low values 0.982 | S. cerevisiae deletion strains, locus YLR113W, strain HOG1, hits give low values 0.978 | S. cerevisiae deletion strains, locus YLR221C, strain rsa3, hits give low values 0.985 | S. cerevisiae deletion strains, locus YLR258W, strain gsy2, hits give low values 0.977 | S. cerevisiae deletion strains, locus YLR262C, strain YPT6 (second series), hits give low values 0.957 | S. cerevisiae deletion strains, locus YLR262C, strain YPT6, hits give low values 0.918 | S. cerevisiae deletion strains, locus YLR268W, strain sec22, hits give low values 0.962 | S. cerevisiae deletion strains, locus YLR320W, strain mms22, hits give low values 0.982 | S. cerevisiae deletion strains, locus YLR330W, strain CHS5, hits give low values 1.01 | S. cerevisiae deletion strains, locus YLR342W, strain FKS1 (second series), hits give low values 0.957 | S. cerevisiae deletion strains, locus YLR342W, strain FKS1, hits give low values 0.968 | S. cerevisiae deletion strains, locus YLR357W, strain rsc2, hits give low values 0.994 | S. cerevisiae deletion strains, locus YLR370C, strain arc18, hits give low values 0.971 | S. cerevisiae deletion strains, locus YLR371W, strain rom2, hits give low values 1.01 | S. cerevisiae deletion strains, locus YLR384C, strain iki3, hits give low values 0.988 | S. cerevisiae deletion strains, locus YLR418C, strain cdc73, hits give low values 1.02 | S. cerevisiae deletion strains, locus YML016C, strain PPZ1, hits give low values 0.988 | S. cerevisiae deletion strains, locus YML032C, strain rad52, hits give low values 1.03 | S. cerevisiae deletion strains, locus YML120C, strain ndi1, hits give low values 0.984 | S. cerevisiae deletion strains, locus YML124C, strain tub3, hits give low values 0.987 | S. cerevisiae deletion strains, locus YMR058W, strain fet3, hits give low values 0.984 | S. cerevisiae deletion strains, locus YMR078C, strain ctf18, hits give low values 0.968 | S. cerevisiae deletion strains, locus YMR125W, strain sto1, hits give low values 0.953 | S. cerevisiae deletion strains, locus YMR129W, hits give low values 0.978 | S. cerevisiae deletion strains, locus YMR205C, strain PFK2, hits give low values 0.987 | S. cerevisiae deletion strains, locus YMR223W, strain ubp8, hits give low values 1.01 | S. cerevisiae deletion strains, locus YMR231W, strain pep5, hits give low values 0.966 | S. cerevisiae deletion strains, locus YMR263W, strain SAP30, hits give low values 1 | S. cerevisiae deletion strains, locus YMR307W, strain GAS1, hits give low values 1 | S. cerevisiae deletion strains, locus YNL067W, strain RPL9B, hits give low values 1.02 | S. cerevisiae deletion strains, locus YNL071W, strain lat1, hits give low values 0.974 | S. cerevisiae deletion strains, locus YNL128W, strain TEP1, hits give low values 0.983 | S. cerevisiae deletion strains, locus YNL153C, strain GIM3, hits give low values 1.03 | S. cerevisiae deletion strains, locus YNL183C, strain NPR1, hits give low values 0.93 | S. cerevisiae deletion strains, locus YNL209W, strain ssb2, hits give low values 1.01 | S. cerevisiae deletion strains, locus YNL233W, strain BNI4, hits give low values 1.02 | S. cerevisiae deletion strains, locus YNL248C, strain rpa49, hits give low values 0.961 | S. cerevisiae deletion strains, locus YNL250W, strain rad50, hits give low values 0.968 | S. cerevisiae deletion strains, locus YNL271C, strain bni1, hits give low values 0.976 | S. cerevisiae deletion strains, locus YNL298W, strain CLA4, hits give low values 0.991 | S. cerevisiae deletion strains, locus YNL307C, strain MCK1, hits give low values 1 | S. cerevisiae deletion strains, locus YNL322C, strain KRE1 (second series), hits give low values 0.948 | S. cerevisiae deletion strains, locus YNR049C, strain mso1, hits give low values 0.967 | S. cerevisiae deletion strains, locus YNR052C, strain pop2, hits give low values 0.993 | S. cerevisiae deletion strains, locus YOL012C, strain htz1 0.904 | S. cerevisiae deletion strains, locus YOL147C, strain pex11, hits give low values 0.99 | S. cerevisiae deletion strains, locus YOR001W, strain rrp6, hits give low values 0.957 | S. cerevisiae deletion strains, locus YOR061W, strain CKA2, hits give low values 0.996 | S. cerevisiae deletion strains, locus YOR069W, strain VPS5, hits give low values 0.984 | S. cerevisiae deletion strains, locus YOR070C, strain gyp1, hits give low values 0.984 | S. cerevisiae deletion strains, locus YOR080W, strain dia2, hits give low values 0.971 | S. cerevisiae deletion strains, locus YOR083W, strain WHI5, hits give low values 1.01 | S. cerevisiae deletion strains, locus YOR106W, strain vam3, hits give low values 0.987 | S. cerevisiae deletion strains, locus YOR136W, strain idh2, hits give low values 0.975 | S. cerevisiae deletion strains, locus YOR144C, strain elg1, hits give low values 0.989 | S. cerevisiae deletion strains, locus YOR184W, strain ser1, hits give low values 0.917 | S. cerevisiae deletion strains, locus YOR231W, strain MKK1, hits give low values 0.99 | S. cerevisiae deletion strains, locus YOR265W, strain rbl2, hits give low values 0.961 | S. cerevisiae deletion strains, locus YOR270C, strain vph1, hits give low values 0.94 | S. cerevisiae deletion strains, locus YOR290C, strain snf2, hits give low values 0.994 | S. cerevisiae deletion strains, locus YOR316C, strain cot1, hits give low values 0.99 | S. cerevisiae deletion strains, locus YPL051W, strain arl3, hits give low values 0.997 | S. cerevisiae deletion strains, locus YPL078C, strain atp4, hits give low values 0.981 | S. cerevisiae deletion strains, locus YPL106C, strain sse1, hits give low values 1.02 | S. cerevisiae deletion strains, locus YPL240C, strain hsp82, hits give low values 0.968 | S. cerevisiae deletion strains, locus YPL256C, strain CLN2, hits give low values 1 | S. cerevisiae deletion strains, locus YPR119W, strain clb2, hits give low values 0.994 | S. cerevisiae deletion strains, locus YPR141C, strain kar3, hits give low values 0.982 | S. cerevisiae deletion strains, locus YPR163C, strain tif3, hits give low values 0.989 | S. cerevisiae deletion strains, locus YPR167C, strain met16, hits give low values 0.99 | S. cerevisiae deletion strains, strain wtn01, hits give low values 0.968 | S. cerevisiae strains, strain wild type, hits give low values 1.01
